Records with an inconclusive call do not appear. Activity calls are given as the source filed them. Calls come from the whole dose curve; as a rule, active = well fitted curve in the direction sought with a large enough effect in the repeat runs; inconclusive = weak or mixed curves; inactive = no such curve, though single readings can be large; an effect the other way counts as inactive or inconclusive.
% is set by controls: 0 for no effect and ±100 for the full control effect.
Note: nearly all actives have a fitted effect of over 50% in size.

Cytochrome P450 3A4 (Homo sapiens), sequence (P08684 whole entry, looked up): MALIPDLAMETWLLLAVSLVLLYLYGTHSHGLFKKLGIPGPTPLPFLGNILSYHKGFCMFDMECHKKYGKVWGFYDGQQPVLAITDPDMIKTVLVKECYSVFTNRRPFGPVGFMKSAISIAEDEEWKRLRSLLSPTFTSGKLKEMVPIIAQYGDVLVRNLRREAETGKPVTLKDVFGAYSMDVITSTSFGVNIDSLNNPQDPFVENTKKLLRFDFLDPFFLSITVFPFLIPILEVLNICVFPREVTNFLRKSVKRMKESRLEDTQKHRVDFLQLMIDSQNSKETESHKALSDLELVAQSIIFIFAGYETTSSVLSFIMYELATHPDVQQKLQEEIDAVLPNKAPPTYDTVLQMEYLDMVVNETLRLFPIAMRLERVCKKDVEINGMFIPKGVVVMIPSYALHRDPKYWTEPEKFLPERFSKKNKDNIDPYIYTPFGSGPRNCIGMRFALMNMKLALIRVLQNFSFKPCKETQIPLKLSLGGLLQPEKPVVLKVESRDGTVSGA

The target in one assay is Cytochrome P450 1A2 (Homo sapiens) (UniProt P05177). Briefly: Cytochrome P450 Family 1 Subfamily A Member 2 (CYP1A2) small molecule antagonists: luciferase reporter qHTS assay (AID 1671199). Note: potency is the fitted concentration of half-maximal effect. Conditions: P450-Glo CYP1A2 enzyme, luciferin luminescence, 1 h; series mostly up to 115 µM; activity change, negative = inhibition: at the top concentration. In a few lines: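 Compounds were incubated with CYP1A2 and a luminogenic proluciferin substrate for 10 min at room temperature before the reaction was started with NADPH regeneration solution. After 1 h, detection reagent was added and light output, proportional to CYP activity, was recorded.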
Cytochrome P450 1A2 (Homo sapiens), sequence (P05177 whole entry, looked up): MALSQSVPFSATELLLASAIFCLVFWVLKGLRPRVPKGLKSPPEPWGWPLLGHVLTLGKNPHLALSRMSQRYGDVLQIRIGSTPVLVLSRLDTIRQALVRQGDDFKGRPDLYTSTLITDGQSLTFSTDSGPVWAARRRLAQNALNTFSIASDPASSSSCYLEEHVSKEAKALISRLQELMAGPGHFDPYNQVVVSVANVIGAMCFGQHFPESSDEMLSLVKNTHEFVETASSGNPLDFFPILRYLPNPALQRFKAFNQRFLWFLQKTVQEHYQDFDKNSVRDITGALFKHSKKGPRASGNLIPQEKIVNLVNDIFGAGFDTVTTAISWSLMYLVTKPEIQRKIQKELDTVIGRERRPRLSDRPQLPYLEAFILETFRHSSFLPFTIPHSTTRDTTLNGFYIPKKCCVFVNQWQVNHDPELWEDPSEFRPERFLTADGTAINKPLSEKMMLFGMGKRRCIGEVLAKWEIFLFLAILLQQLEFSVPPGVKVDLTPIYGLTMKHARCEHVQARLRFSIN
For orientation: In a reporter assay the amount or activity of a reporter protein is the signal.
As for `N#CC(Br)(Br)C(N)=O`, the “activity change, negative = inhibition” value was -20.6% (inactive).

Consider `O=C(NC(O)C(Cl)(Cl)Cl)NC(O)C(Cl)(Cl)Cl` (stereo not given), for which the “activity change, negative = inhibition” value was -3.06% [at 53 µM] (inactive).

Take `CCCCS(=O)(=O)Cl`: the “activity change, negative = inhibition” value was -11.2% (inactive).

As for `C[C@]12C=CC(=O)C=C1CC[C@@H]1[C@@H]2CC[C@@]2(C)[C@H]1CC[C@]2(C)O`, the “activity change, negative = inhibition” value was -2.17% [at 53 µM] (inactive).

As to `CCN(CCO)CCn1c(Cc2ccccc2)nc2c1c(=O)n(C)c(=O)n2C`, the “activity change, negative = inhibition” value was 14.8% [at 53 µM] (inactive).

For `CCc1cc(OC)c(C[C@H](C)N)cc1OC`, the Potency is 20.9 µM (active).

`CCCCCCCC(=O)Cl`: the “activity change, negative = inhibition” value was -18.5% (inactive).

In the case of `CC(C)(C)NC[C@H](O)c1ccc(O)cc1Cl`, the “activity change, negative = inhibition” value was 12.1% [at 53 µM] (inactive).

`NC1(c2ccccc2)CCCCC1`: the “activity change, negative = inhibition” value was -0.409% (inactive).

Turning to `CCN(CCO)CCO`, the “activity change, negative = inhibition” value is -16.4% (inactive).

Regarding `NNCc1ccccc1`, the Potency was 12.9 µM (active).

`C[C@H](N)C(=O)c1ccccc1`: the Potency is 53.1 µM (active).

Turning to `COC(=O)c1ccc(CBr)cc1`, the Potency was 36 µM (active).

Turning to `CC1N=C(N)OC1c1ccccc1` (stereo not given), the “activity change, negative = inhibition” value was 0.875% (inactive).

Turning to `CCN[C@@H](C)Cc1ccccc1`, the “activity change, negative = inhibition” value is -13.7% (inactive).

Regarding `ClC1=C(Cl)C2(Cl)C(CBr)CC1(Cl)C2(Cl)Cl` (stereo not given), the “activity change, negative = inhibition” value was 12.4% [at 53 µM] (inactive).

As for `C=C1CC[C@@]2(O)[C@H]3Cc4ccc(O)c5c4[C@@]2(CCN3CC2CC2)[C@H]1O5`, the “activity change, negative = inhibition” value was -4.76% [at 53 µM] (inactive).

As for `C(COCC1CO1)OCC1CO1` (stereo not given), the “activity change, negative = inhibition” value was -16.9% (inactive).

`COP(=O)(O)OC`: the Potency is 32.8 µM (active).

With `CCNc1nc(NCC)nc(SC)n1`, the Potency is 10 µM (active).

With `C[C@H](CN1CCOCC1)C(C(=O)N1CCCC1)(c1ccccc1)c1ccccc1`, the “activity change, negative = inhibition” value was 0.279% (inactive).

For the compound `CCOC(=O)Nc1cccc(OC(=O)Nc2ccccc2)c1`, the Potency was 12.6 µM (active).

Take `BrCC1CO1` (stereo not given): the “activity change, negative = inhibition” value is -15.6% (inactive).

Regarding `NNC(N)=O`, the Potency was 36.5 µM (active).

With `[P]#[In]`, the “activity change, negative = inhibition” value is -11.8% (inactive).

Take `O=C(O)CBr`: the “activity change, negative = inhibition” value is -17.3% (inactive).

Take `CCCC[N+](=O)[O-]`: the “activity change, negative = inhibition” value was -14.2% (inactive).

In the case of `OCC(Cl)CCl` (stereo not given), the Potency is 39.4 µM (active).

Another assay deals with Voltage-gated inwardly rectifying potassium channel KCNH2 (Homo sapiens) (UniProt Q12809). Briefly: Human Ether-a-go-go-Related Gene (hERG) channel small molecule antagonists: fluorescence cell-based qHTS assay (AID 1671200).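 Note: hERG-expressing U2OS cells given a thallium stimulus after FluxOR II dye loading.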 Particulars: hERG-U2OS cells, FluxOR thallium flux fluorescence; series mostly up to 76.8 µM; activity change, negative = inhibition: at the top concentration. Summed up: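 hERG-U2OS cells plated overnight at 37 C, loaded with FluxOR II dye 1 h at RT in dark; after 10 min, thallium stimulus added. Fluorescence (480/540 nm) read kinetically for 2 min at 1 s intervals.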
Voltage-gated inwardly rectifying potassium channel KCNH2 (Homo sapiens), sequence (Q12809 whole entry, looked up): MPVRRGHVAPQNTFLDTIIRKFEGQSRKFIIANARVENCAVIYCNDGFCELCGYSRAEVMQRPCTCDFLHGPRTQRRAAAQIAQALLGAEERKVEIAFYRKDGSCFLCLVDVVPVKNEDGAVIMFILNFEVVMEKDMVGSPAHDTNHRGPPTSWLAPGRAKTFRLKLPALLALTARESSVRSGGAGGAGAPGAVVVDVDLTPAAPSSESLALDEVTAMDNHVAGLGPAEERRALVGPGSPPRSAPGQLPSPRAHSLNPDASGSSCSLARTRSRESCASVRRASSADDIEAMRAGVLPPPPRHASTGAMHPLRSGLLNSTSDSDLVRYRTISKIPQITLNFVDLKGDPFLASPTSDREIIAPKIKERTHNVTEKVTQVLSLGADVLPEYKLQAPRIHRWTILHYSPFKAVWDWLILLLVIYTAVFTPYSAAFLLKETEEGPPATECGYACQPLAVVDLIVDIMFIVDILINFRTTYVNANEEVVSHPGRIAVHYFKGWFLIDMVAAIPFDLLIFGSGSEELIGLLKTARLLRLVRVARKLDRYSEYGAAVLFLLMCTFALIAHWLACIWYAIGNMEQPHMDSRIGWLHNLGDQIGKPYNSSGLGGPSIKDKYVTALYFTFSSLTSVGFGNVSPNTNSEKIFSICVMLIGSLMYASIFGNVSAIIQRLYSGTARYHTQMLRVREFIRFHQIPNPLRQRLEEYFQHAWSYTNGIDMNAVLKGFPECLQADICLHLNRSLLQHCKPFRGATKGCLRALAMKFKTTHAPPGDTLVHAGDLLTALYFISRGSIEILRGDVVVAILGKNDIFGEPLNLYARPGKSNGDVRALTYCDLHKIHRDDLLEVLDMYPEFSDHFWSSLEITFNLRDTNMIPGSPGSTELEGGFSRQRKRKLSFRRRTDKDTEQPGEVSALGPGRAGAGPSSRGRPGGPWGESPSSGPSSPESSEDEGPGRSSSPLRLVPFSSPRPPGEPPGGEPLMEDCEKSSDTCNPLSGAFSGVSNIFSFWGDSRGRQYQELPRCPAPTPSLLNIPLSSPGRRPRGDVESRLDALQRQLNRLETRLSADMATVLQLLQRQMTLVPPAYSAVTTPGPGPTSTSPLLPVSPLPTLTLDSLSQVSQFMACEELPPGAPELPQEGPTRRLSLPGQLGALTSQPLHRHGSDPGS
For orientation: The hERG channel carries a current that helps repolarise heart muscle cells.
As to `N#CC(Br)(Br)C(N)=O`, the “activity change, negative = inhibition” value is 1.03% (inactive).

`O=C(NC(O)C(Cl)(Cl)Cl)NC(O)C(Cl)(Cl)Cl` (stereo not given): the “activity change, negative = inhibition” value is 4.02% [at 35.3 µM] (inactive).

As for `CCCCS(=O)(=O)Cl`, the “activity change, negative = inhibition” value was 4.48% (inactive).

Regarding `C[C@]12C=CC(=O)C=C1CC[C@@H]1[C@@H]2CC[C@@]2(C)[C@H]1CC[C@]2(C)O`, the “activity change, negative = inhibition” value was -0.71% [at 35.3 µM] (inactive).

In the case of `O=c1[nH]c2ccccc2o1`, the “activity change, negative = inhibition” value was -0.918% (inactive).

With `CCN(CCO)CCn1c(Cc2ccccc2)nc2c1c(=O)n(C)c(=O)n2C`, the “activity change, negative = inhibition” value is -0.165% [at 35.3 µM] (inactive).

Consider `CCc1cc(OC)c(C[C@H](C)N)cc1OC`, for which the “activity change, negative = inhibition” value is -0.0391% (inactive).

Consider `O=C(O)c1c(Cl)ccc2cc(Cl)cnc12`, for which the “activity change, negative = inhibition” value is 0.158% (inactive).

`c1cncc([C@@H]2CCCCN2)c1`: the “activity change, negative = inhibition” value was -5.38% (inactive).

As for `CC(C)(C)NC[C@H](O)c1ccc(O)cc1Cl`, the “activity change, negative = inhibition” value was -5.82% [at 35.3 µM] (inactive).

Consider `NC1(c2ccccc2)CCCCC1`, for which the “activity change, negative = inhibition” value is 0.229% (inactive).

For the compound `COC(=O)c1ccc(CBr)cc1`, the “activity change, negative = inhibition” value was 0.332% (inactive).

`CCN[C@@H](C)Cc1ccccc1`: the “activity change, negative = inhibition” value is 1.86% (inactive).

As for `CC(=O)CN(CC(C)=O)N=O`, the “activity change, negative = inhibition” value was -9.03% (inactive).

With `ClC1=C(Cl)C2(Cl)C(CBr)CC1(Cl)C2(Cl)Cl` (stereo not given), the “activity change, negative = inhibition” value was -7.09% [at 35.3 µM] (inactive).

For `C=C1CC[C@@]2(O)[C@H]3Cc4ccc(O)c5c4[C@@]2(CCN3CC2CC2)[C@H]1O5`, the “activity change, negative = inhibition” value was -8.87% [at 35.3 µM] (inactive).

In the case of `COP(=O)(O)OC`, the “activity change, negative = inhibition” value is 4.8% (inactive).

Consider `CCNc1nc(NCC)nc(SC)n1`, for which the “activity change, negative = inhibition” value was -0.915% (inactive).

Turning to `C[C@H](CN1CCOCC1)C(C(=O)N1CCCC1)(c1ccccc1)c1ccccc1`, the “activity change, negative = inhibition” value is -18% (inactive).

As to `CCOC(=O)Nc1cccc(OC(=O)Nc2ccccc2)c1`, the “activity change, negative = inhibition” value is 6.38% (inactive).

For the compound `COc1ccc(CN2CCNCC2)c(OC)c1OC`, the “activity change, negative = inhibition” value is 3.12% [at 35.3 µM] (inactive).

Regarding `[P]#[In]`, the “activity change, negative = inhibition” value was 2.96% (inactive).

On to `O=C(O)CBr`, for which the “activity change, negative = inhibition” value was 4.6% (inactive).

`CCCC[N+](=O)[O-]`: the “activity change, negative = inhibition” value was 3.51% (inactive).

Take `OCC(Cl)CCl` (stereo not given): the “activity change, negative = inhibition” value was 1.65% (inactive).

Another assay deals with Cytochrome P450 3A4 (Homo sapiens) (UniProt P08684). Briefly: Cytochrome P450 Family 3 Subfamily A Member 4 (CYP3A4) small molecule antagonists: luciferase reporter qHTS assay (AID 1671201). Note: potency is the fitted concentration of half-maximal effect. Particulars: P450-Glo CYP3A4 enzyme, luciferin luminescence, 1 h; series mostly up to 115 µM; activity change, negative = inhibition: at the top concentration. In a few lines:
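P450-Glo CYP3A4 luminescent assay: compounds preincubated 10 min at room temperature with enzyme and proluciferin substrate, NADPH regeneration added, 1 h room-temperature reaction, stopped with luciferin detection reagent; luminescence read after 20 min. Ketoconazole positive control.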
Take `N#CC(Br)(Br)C(N)=O`: the “activity change, negative = inhibition” value is 2.53% (inactive).

As to `O=C(NC(O)C(Cl)(Cl)Cl)NC(O)C(Cl)(Cl)Cl` (stereo not given), the “activity change, negative = inhibition” value is 1.69% [at 52.9 µM] (inactive).

In the case of `CCCCS(=O)(=O)Cl`, the “activity change, negative = inhibition” value was 6.74% (inactive).

In the case of `C[C@]12C=CC(=O)C=C1CC[C@@H]1[C@@H]2CC[C@@]2(C)[C@H]1CC[C@]2(C)O`, the “activity change, negative = inhibition” value is 41.2% [at 52.9 µM] (inactive).

On to `O=c1[nH]c2ccccc2o1`, for which the “activity change, negative = inhibition” value was -2.54% (inactive).

Regarding `CCN(CCO)CCn1c(Cc2ccccc2)nc2c1c(=O)n(C)c(=O)n2C`, the “activity change, negative = inhibition” value was 2.13% [at 52.9 µM] (inactive).

`CCCCCCCC(=O)Cl`: the “activity change, negative = inhibition” value is -3.06% (inactive).

As to `O=C(O)c1c(Cl)ccc2cc(Cl)cnc12`, the “activity change, negative = inhibition” value is -8.03% (inactive).

For the compound `CC(C)(C)NC[C@H](O)c1ccc(O)cc1Cl`, the “activity change, negative = inhibition” value is 3.19% [at 52.9 µM] (inactive).

In the case of `NC1(c2ccccc2)CCCCC1`, the “activity change, negative = inhibition” value was 7.16% (inactive).

For the compound `CCN(CCO)CCO`, the “activity change, negative = inhibition” value was 4.17% (inactive).

`NNCc1ccccc1`: the Potency was 32.3 µM (active).

`CC1N=C(N)OC1c1ccccc1` (stereo not given): the “activity change, negative = inhibition” value is 4.15% (inactive).

`CCN[C@@H](C)Cc1ccccc1`: the “activity change, negative = inhibition” value is 1.15% (inactive).

With `CC(=O)CN(CC(C)=O)N=O`, the “activity change, negative = inhibition” value was 4.84% (inactive).

As for `COc1ccc(C=O)cc1O`, the “activity change, negative = inhibition” value is 3.22% (inactive).

Turning to `C=C1CC[C@@]2(O)[C@H]3Cc4ccc(O)c5c4[C@@]2(CCN3CC2CC2)[C@H]1O5`, the “activity change, negative = inhibition” value was 3.89% [at 52.9 µM] (inactive).

With `C(COCC1CO1)OCC1CO1` (stereo not given), the “activity change, negative = inhibition” value was 0.39% (inactive).

For the compound `COP(=O)(O)OC`, the “activity change, negative = inhibition” value is 0.0624% (inactive).

In the case of `CCNc1nc(NCC)nc(SC)n1`, the “activity change, negative = inhibition” value was 56.9% (inactive).

As to `O=C(O)C(F)(F)C(F)(F)C(F)(F)C(F)(F)C(F)(F)C(F)(F)F`, the “activity change, negative = inhibition” value was 243% (inactive).

As for `BrCC1CO1` (stereo not given), the “activity change, negative = inhibition” value is -2.95% (inactive).

On to `NNC(N)=O`, for which the “activity change, negative = inhibition” value was 3.82% (inactive).

For the compound `[P]#[In]`, the “activity change, negative = inhibition” value was 5.56% (inactive).

Take `O=C(O)CBr`: the “activity change, negative = inhibition” value is 36% (inactive).

As for `CCCC[N+](=O)[O-]`, the “activity change, negative = inhibition” value is 17.1% (inactive).

On to `OCC(Cl)CCl` (stereo not given), for which the “activity change, negative = inhibition” value is 1.51% (inactive).

The values above are taken from PubChem BioAssay (Tox21).
